# Several values for one entry are separate records, joined by “and”; a condition that tells them apart may be missing. Equal values may be shown once. Records with an inconclusive call do not appear. Activity calls are given as the source filed them. Unless noted, no cut-off is given here; in the data, nearly all actives have AC50 up to about 30 µM.
# Tests used:
# [1] = liver-stage malaria parasite growth inhibition, primary screen, cell-based, HepG2, luciferase luminescence, HepG2 viability (AID 624349; in the data active = parasite load remaining mostly below about 12%, no sharp cut-off; inactive = mostly above about 10%;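 note: 100% = mean of DMSO negative control wells on the same plate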); conditions: P. berghei liver stage in HepG2, luciferase luminescence, concentration not given here; parasite load remaining: stronger effect = lower value; viability: measured here: HepG2 viability without parasites
# [2] = stimulators of nuclear beta-catenin in C2C12, primary screen, imaging, WNT3A-conditioned medium, mouse C2C12, NPC library (AID 1117326; in the data active = nuclear beta-catenin stimulation mostly above about 4.2%, no sharp cut-off; inactive = mostly below about 10%; note: reference of the scale not given here); conditions: stronger effect = higher value
# [3] = stimulators of insulin release from INS-1E, primary screen, cell-based, 5 mM glucose, NPC library (AID 1117329;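 active = compound raises insulin release from rat beta cells at 5 mM glucose, no numeric limit stated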; note: reference of the scale not given here); conditions: rat INS-1E insulin secretion, at 10 µM, stronger effect = higher value
# [4] = growth inhibition of GSK3B-pretreated HCT116 cells – cell-based, CellTiter-Glo, 0.2 to 20 µM (AID 1117336;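 active = compounds lowering colon cancer cell viability after pretreatment blocking the GSK3B kinase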); conditions: HCT116 viability after GSK3B inhibitor, at 20 µM, stronger effect = higher value
# [5] = inhibition of endothelial tube formation, primary screen, imaging, VEGF stimulated, CD31 staining, tube area, NPC library (AID 1117340;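 active = compound that reduces growth-factor-driven endothelial tube area in a mixed cell culture, no cutoff stated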); conditions: VEGF-stimulated ADSC/ECFC co-culture, at 10 µM, stronger effect = higher value
# [6] = glucagon-like peptide 1 release enhancers, primary assay, NCI-H716 cell line, NPC library (AID 1117341;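 active = compound raises GLP1 secretion from the human gut endocrine cells, with no numeric limit stated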; note: reference of the scale not given here); conditions: NCI-H716 cells, at 10 µM, stronger effect = higher value
# [7] = HCT116 colon cancer cell growth inhibition, primary screen, CellTiter-Glo luminescence, NPC library (AID 1117342;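 active = compounds that lower survival of HCT116 colon cancer cells in the luminescence readout, no numeric limit stated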); conditions: at 20 µM (top of the series)
# [8] = CellTiter-Glo luminescent readout of SW480 viability loss, NPC library primary (AID 1117343;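 active = compounds that lower viability of the colon cancer cells in the luminescence readout, with no numeric limit stated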); conditions: CellTiter-Glo luminescence; at 20 µM (top of the series) unless noted
# [9] = decreased DLD-1 cellular survival, CellTiter-Glo luminescent readout, NPC compound collection, primary HTS (AID 1117346;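 active = compounds that lower survival of DLD-1 colon cancer cells in the luminescence readout, no cutoff given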); conditions: DLD-1 viability, CellTiter-Glo luminescence; at 20 µM (top of the series)
# [10] = growth inhibition of DIPG glioma cells, dose response, cell-based, JHH-DIPG-1, MIPE4.0, CellTiter-Glo, qHTS (AID 1347062; cut-off not given, nearly all actives have AC50 up to about 27 µM;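 for AC50: cells exposed to compound for two days before readout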); conditions: JHH-DIPG-1 viability, CellTiter-Glo ATP luminescence
# [11] = SU-DIPG-VI glioma cell viability, MIPE4.0 library, CellTiter-Glo luminescence, qHTS (AID 1347066); conditions: CellTiter-Glo ATP luminescence;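 note: cells exposed to compound for 48 hours before readout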
# [12] = sensitizers of A549 cells to miR-34 induction, primary screen, imaging, A549 dox-inducible miR-34, nuclei and caspase counts (AID 1347080;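 active = compounds whose cell count with miR-34 switched on is under 0.7 times the count with it off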); conditions: A549 miR-34 inducible, Hoechst nuclei count, 48 h
# [13] = survival rescue of mitochondrial mutant cells in low glucose, primary screen, MELAS cybrids, Rieske KO mouse fibroblasts, CellTiter-Glo (AID 1508586;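 active = mean z-score across replicates of 1.96 or higher in either the MELAS or the Rieske mutant cell line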;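 note: z relative to plate mean and SD of compound and empty wells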)
# [14] = viability rescue of complex I mutant cybrids, primary screen, cell-based, galactose medium, ATP luminescence (AID 1645843;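 active = z-score of at least 1.8 in each of two replicates, scored against plate mean and spread of sample wells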;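 note: positive z means more ATP and so rescue of galactose-driven cybrid death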); conditions: complex I mutant cybrid cells, 72 h, stronger effect = higher value
# [15] = viability loss in pontine glioma line – cell-based, SU-DIPG-XXV, MIPE5.0, CellTiter-Glo, qHTS, dose response (AID 1347065; cut-off not given, nearly all actives have AC50 up to about 26 µM;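 note: cells exposed to compound for 48 hours before ATP readout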); conditions: CellTiter-Glo ATP luminescence
# [16] = JHH-DIPG-1 glioma cell viability, MIPE5.0 library, CellTiter-Glo luminescence, qHTS (AID 1347067; cut-off not given, nearly all actives have AC50 up to about 26 µM;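 note: cells exposed to compound for 48 hours before readout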); conditions: JHH-DIPG-1 glioma viability, CellTiter-Glo ATP luminescence
# [17] = SU-DIPG-XXV glioma cell viability, MIPE5.0 library, qHTS (AID 1347068; cut-off not given, nearly all actives have IC50 up to about 30 µM)
# [18] = growth inhibition of DIPG glioma cells, dose response, cell-based, SU-DIPG-IV, MIPE4.0, CellTiter-Glo, qHTS (AID 1347063); conditions: SU-DIPG-IV viability, CellTiter-Glo ATP luminescence;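 note: compound exposure lasted 48 hours before the viability readout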
# [19] = phospholipid biosynthesis inhibitors in animal cells, primary screen, cell-based, LOPAC library, screen 4 (AID 1347384; call rule not given here); conditions: phospholipid biosynthesis inhibition screen, at 10 µM
# [20] = stronger effect = lower value, cell number ratio, induced over uninduced
# [21] = measured here: relative caspase fold change +Dox/-Dox
# [22] = measured here: total cells with miR-34 induction, stronger effect = lower value
# [23] = measured here: total cells without miR-34 induction
# [24] = MELAS cybrid survival, CellTiter-Glo 48 h, stronger effect = higher value
# [25] = Rieske KO mouse fibroblast survival, CellTiter-Glo 72 h
compound,measurement,setting,value
COC(=O)N[C@H](C(=O)N[C@@H](Cc1ccccc1)[C@@H](O)CN(Cc1ccc(-c2ccccn2)cc1)NC(=O)[C@@H](NC(=O)OC)C(C)(C)C)C(C)(C)C,parasite load remaining,[1],62.2% (inactive)
same,viability,[1],276%
same,nuclear beta-catenin stimulation,[2]; at 10 µM,2.9% (inactive)
same,nuclear beta-catenin stimulation,"[2]; stimulation, at 2 µM",0.8%
same,insulin secretion stimulation,[3],2.15% (inactive)
same,viability decrease,[4],-7% (inactive)
same,tube area decrease,[5],82.7% (active)
same,GLP1 secretion stimulation,[6],-0.7% (inactive)
same,inhibition of viability,[7],5.8% (inactive)
same,viability decrease (inhibition),[8],-2% (inactive)
same,viability decrease (inhibition),[9],-6.7% (inactive)
same,outcome,[10],inactive
same,outcome,[11],inactive
same,fold change,[12]; [20],0.809 (inactive)
same,fold change,[12]; [21],0.911
same,cell count,[12]; [22],8470
same,cell count,[12]; [23],10500
same,z-score,[13]; [24],-0.0891 (inactive)
same,z-score,[13]; [25],-1.39
same,z-score,[14],0.325 (inactive)
CC(=O)O[C@@]12CO[C@@H]1C[C@H](O)[C@@]1(C)C(=O)[C@H](O)C3=C(C)[C@@H](OC(=O)[C@H](O)[C@@H](NC(=O)OC(C)(C)C)c4ccccc4)C[C@@](O)([C@@H](OC(=O)c4ccccc4)[C@H]21)C3(C)C,parasite load remaining,[1],80.3% (inactive)
same,viability,[1],114%
same,nuclear beta-catenin stimulation,[2]; at 10 µM,66.2% (active)
same,nuclear beta-catenin stimulation,"[2]; stimulation, at 2 µM",49.3%
same,insulin secretion stimulation,[3],-0.6% (inactive)
same,viability decrease,[4],71.8% (active)
same,tube area decrease,[5],98.1% (active)
same,GLP1 secretion stimulation,[6],-0.5% (inactive)
same,inhibition of viability,[7],58.9% (active)
same,viability decrease (inhibition),[8],36.5% (active)
same,viability decrease (inhibition),[9],31.8% (active)
same,AC50,[15],0.00209 µM (active)
same,outcome,[16],inactive
same,outcome,[17],inactive
same,fold change,[12]; [20],0.999 (inactive)
same,fold change,[12]; [21],0.907
same,cell count,[12]; [22],2910
same,cell count,[12]; [23],2910
same,z-score,[13]; [24],-1.22 (inactive)
same,z-score,[13]; [25],0.541
same,z-score,[14],-0.435 (inactive)
COc1cc(NCc2ccc3nc(N)nc(N)c3c2C)cc(OC)c1OC,nuclear beta-catenin stimulation,[2]; at 10 µM,40.4% (active)
same,nuclear beta-catenin stimulation,"[2]; stimulation, at 2 µM",71.7%
same,insulin secretion stimulation,[3],3.6% (inactive)
same,viability decrease,[4],105% (active)
same,tube area decrease,[5],60.1% (active)
same,GLP1 secretion stimulation,[6],2.9% (inactive)
same,inhibition of viability,[7],94.9% (active)
same,viability decrease (inhibition),[8],142% (active)
same,viability decrease (inhibition),[9],70.6% (active)
same,AC50,[10],18.7 µM (active)
same,AC50,[15],2.95 µM (active)
same,AC50,[11],20.9 µM (active)
same,AC50,[16],2.63 µM (active)
C[C@@H]1C[C@H]2[C@@H]3CCC4=CC(=O)C=C[C@]4(C)[C@@]3(Cl)[C@@H](O)C[C@]2(C)[C@@]1(OC(=O)c1ccco1)C(=O)CCl,parasite load remaining,[1],101% (inactive) and 89.2% (inactive)
same,viability,[1],90.7% and 72.5%
same,nuclear beta-catenin stimulation,[2]; at 10 µM,23.1% (inactive)
same,nuclear beta-catenin stimulation,"[2]; stimulation, at 2 µM",2.8%
same,insulin secretion stimulation,[3],-0.7% (inactive)
same,viability decrease,[4],-43% (inactive)
same,tube area decrease,[5],99.7% (active)
same,GLP1 secretion stimulation,[6],3.9% (inactive)
same,inhibition of viability,[7],67% (active)
same,viability decrease (inhibition),[8],119% (active)
same,viability decrease (inhibition),[9],95.5% (active)
same,AC50,[10],4.69 µM (active)
same,AC50,[18],13.2 µM (active)
same,AC50,[15],29.5 µM (active)
same,AC50,[11],20.9 µM (active)
same,outcome,[17],inactive
same,fold change,[12]; [20],0.786 (inactive)
same,fold change,[12]; [21],1.68
same,cell count,[12]; [22],4000
same,cell count,[12]; [23],5090
same,z-score,[13]; [24],-1.01 (inactive)
same,z-score,[13]; [25],-0.104
O=C(O)c1nc(=O)[nH]c(=O)[nH]1,nuclear beta-catenin stimulation,[2]; at 10 µM,0.4% (inactive)
same,nuclear beta-catenin stimulation,"[2]; stimulation, at 2 µM",0.2%
same,insulin secretion stimulation,[3],-2.5% (inactive)
same,viability decrease,[4],-8.95% (inactive)
same,tube area decrease,[5],-8.3% (inactive)
same,GLP1 secretion stimulation,[6],0.9% (inactive)
same,inhibition of viability,[7],-17.1% (inactive)
same,viability decrease (inhibition),[8],29% (inactive)
same,viability decrease (inhibition),[9],12.8% (inactive)
same,outcome,[10],inactive
same,outcome,[18],inactive
same,outcome,[15],inactive
same,outcome,[11],inactive
same,outcome,[16],inactive
same,outcome,[17],inactive
CCCCCCCCOc1ccccc1C(=O)Nc1ccc(C(=O)OCC[N+](C)(CC)CC)cc1,nuclear beta-catenin stimulation,[2]; at 10 µM,4.2% (inactive)
same,nuclear beta-catenin stimulation,"[2]; stimulation, at 2 µM",0.1%
same,insulin secretion stimulation,[3],15.7% (inactive)
same,viability decrease,[4],99.7% (active)
same,tube area decrease,[5],101% (active)
same,GLP1 secretion stimulation,[6],-3.3% (inactive)
same,inhibition of viability,[7],98.4% (active)
same,viability decrease (inhibition),[8],88.6% (active)
same,viability decrease (inhibition),[9],99% (active)
same,AC50,[10],23.5 µM (active)
same,AC50,[18],18.7 µM (active)
same,fold change,[12]; [20],0.913 (inactive)
same,fold change,[12]; [21],0.694
same,cell count,[12]; [22],7980
same,cell count,[12]; [23],8740
same,z-score,[13]; [24],-0.155 (inactive)
same,z-score,[13]; [25],-0.0436
CC1=C(C)C(=O)C(CCCCC#CCCCC#CCO)=C(C)C1=O,parasite load remaining,[1],55.8% (inactive)
same,viability,[1],216%
same,nuclear beta-catenin stimulation,[2]; at 10 µM,2.7% (inactive)
same,nuclear beta-catenin stimulation,"[2]; stimulation, at 2 µM",-0.7%
same,insulin secretion stimulation,[3],2.7% (inactive)
same,viability decrease,[4],96% (active)
same,tube area decrease,[5],16% (inactive)
same,GLP1 secretion stimulation,[6],5% (inactive)
same,inhibition of viability,[7],87.4% (active)
same,viability decrease (inhibition),[8],126% (active)
same,viability decrease (inhibition),[9],54.6% (active)
same,fold change,[12]; [20],1.02 (inactive) and 0.926 (inactive) and 0.838 (inactive)
same,fold change,[12]; [21],1.5 and 0.952 and 1.53
same,cell count,[12]; [22],8160 and 3040 and 7890
same,cell count,[12]; [23],7960 and 3280 and 9410
same,outcome,[19],inactive
same,z-score,[13]; [24],0.195 (inactive)
same,z-score,[13]; [25],-1.24
same,z-score,[14],-1.52 (inactive) and -1.61 (inactive)
CN(c1nccc(=O)[nH]1)C1CCN(c2nc3ccccc3n2Cc2ccc(F)cc2)CC1,nuclear beta-catenin stimulation,[2]; at 10 µM,-1.9% (inactive)
same,nuclear beta-catenin stimulation,"[2]; stimulation, at 2 µM",-0.5%
same,insulin secretion stimulation,[3],4.3% (inactive)
same,viability decrease,[4],-6.8% (inactive)
same,tube area decrease,[5],10.5% (inactive)
same,GLP1 secretion stimulation,[6],-3% (inactive)
same,inhibition of viability,[7],26.2% (inactive)
same,viability decrease (inhibition),[8],9.6% (inactive)
same,viability decrease (inhibition),[9],-5.1% (inactive)
same,outcome,[10],inactive
same,outcome,[18],inactive
same,outcome,[11],inactive
same,z-score,[13]; [24],0.306 (inactive)
same,z-score,[13]; [25],0.258
O=C(CS(=O)Cc1ccco1)NC/C=C\COc1cc(CN2CCCCC2)ccn1 (stereo not drawn),nuclear beta-catenin stimulation,[2]; at 10 µM,-0.3% (inactive)
same,nuclear beta-catenin stimulation,"[2]; stimulation, at 2 µM",-0.8%
same,insulin secretion stimulation,[3],4% (inactive)
same,viability decrease,[4],-4.8% (inactive)
same,tube area decrease,[5],8% (inactive)
same,GLP1 secretion stimulation,[6],-0.5% (inactive)
same,inhibition of viability,[7],2.2% (inactive)
same,viability decrease (inhibition),[8],-8.8% (inactive)
same,viability decrease (inhibition),[9],6.7% (inactive)
same,outcome,[10],inactive
same,outcome,[18],inactive
same,outcome,[11],inactive
